# Data from ChEMBL document CHEMBL1157539, “Thousands of chemical starting points for antimalarial lead identification” (Nature, 2010).
# Columns and labels:
# Type in all cases: functional
# Plasmodium falciparum [1] = assay: GSK_TCMDC: Inhibition of Plasmodium falciparum 3D7 in whole red blood cells, using parasite LDH activity as an index of growth. Test compounds present at 2uM
# Plasmodium falciparum [2] = assay: GSK_TCMDC: Inhibition of Plasmodium falciparum Dd2 in whole red blood cells, using parasite LDH activity as an index of growth. Test compounds present at 2uM
# HepG2 = assay: GSK_TCMDC: Percent inhibition of human HepG2 cell line. Test compounds present at 10uM.
SMILES,Inhibition (Plasmodium falciparum [1]) [%],Inhibition (Plasmodium falciparum [2]) [%],Inhibition (HepG2) [%]
O=C(Nc1ccc(Cl)c(-c2nc3ccccc3[nH]2)c1)c1ccc(-c2ccc(Cl)cc2)o1,89,22,16
CCC(C)OC(=O)C1=C(C)NC2=C(C(=O)CC(c3ccc(OC)c(OC)c3)C2)C1c1ccc(C)o1 (configuration not stated),93,82,6
C#CCNC(=O)c1ccc(-c2ccnc(Nc3cccc(CCCN4CCOCC4)c3)n2)s1,82,45,54
Cc1cccc(C(=O)N2CCN(Cc3cccc(NC(=O)c4ccco4)c3)CC2)c1.O=C(O)C(F)(F)F,94,79,7
CCC(=O)Oc1ccc(NC(=O)c2cccc(OC)c2)cc1,98,3,17
CC(C)CC(=O)N(Cc1ccc(-c2ccc(CNC3Cc4ccccc4C3)cc2)cc1)C1CCNCC1.O=C(O)C(F)(F)F,85,65,20
COc1ccc(CCNCCCCCCNCCCc2ccc(Cl)cc2)cc1OC.Cl,96,2,36
CC(C)(C)OC(=O)NCc1ccc(Nc2nnc(-c3cccc(C(=O)NCCC(c4ccccc4)c4ccccc4)c3)o2)cc1,100,89,0
CCCCCCN1CCCN(Cc2ccc(C(=O)Nc3ccc(CCC)cc3)cc2)CC1.O=C(O)C(F)(F)F,92,56,45
FC(F)(F)c1ccc2[nH]c(-c3cccc(-c4cccc(CNCCN5CCNCC5)c4)c3)nc2c1.O=C(O)C(F)(F)F,92,18,29
COc1ccc(NC(=O)c2ccc(-c3nc(-c4ccc(Cl)cc4)cs3)cc2)cc1N1CCN(C)CC1,91,34,30
CC(C)Cn1c(Sc2ccc(C#N)c([N+](=O)[O-])c2)nnc1-c1ccccc1Cl,93,46,18
COc1ccc(-c2nccc(NC(=N)NCc3ccccc3)n2)cc1,83,21,27
Cc1ccc(-c2cc(C(=O)Nc3ccc(S(=O)(=O)N4CCCC(C)C4)cc3)[nH]n2)c(O)c1 (configuration not stated),100,99,32
Cc1ccc(C(=O)Nc2ccc(C)c(OC3CCN(Cc4ccco4)C3)c2)cc1.O=C(O)C(F)(F)F (configuration not stated),90,49,10
O=C(NCCN1CCCC1)c1ccc(-c2ccc(-c3nc4cc(C(F)(F)F)ccc4[nH]3)s2)cc1,97,65,31
CCOC(=O)c1nc(-c2ccc(-c3ccccc3)cc2)[nH]c1N.Cl,98,2,0
CC(=O)Nc1ccc(OCCCCN(Cc2ccccc2C(F)(F)F)c2ccc(C#N)c(C(F)(F)F)c2)cc1,80,47,0
CCc1ccccc1NC(=O)CN1CCN(c2ncnc3scc(-c4ccc(F)cc4)c23)CC1,83,62,6
COc1ccc2c(=NN=Cc3cccc(C)n3)cc(-c3ccccc3)[nH]c2c1,97,25,0

SMILES,Inhibition (Plasmodium falciparum [1]) [%],Inhibition (Plasmodium falciparum [2]) [%],Inhibition (HepG2) [%]
CC(C)(C)c1ccc2oc(=O)n(C3CCN(C(=O)c4ccc([N+](=O)[O-])o4)CC3)c2c1,94,87,0
Cl.Oc1ccccc1Nc1nc(NCc2ccco2)c2ccccc2n1,99,71,0
O=C(Nc1ccc(Cl)cc1)c1cccc2nc(C(F)(F)F)[nH]c12,93,98,84
CCCCCCN1CCCN(Cc2ccc(C(=O)Nc3cccc(CC)c3)cc2)CC1.O=C(O)C(F)(F)F,85,54,31
COCCN(C)c1ccc(C(=O)Nc2ccccc2)cc1NS(=O)(=O)Cc1ccccc1.O=C(O)C(F)(F)F,92,47,2
CC(=O)Oc1ccc(C(=O)Oc2ccccc2C#CC#N)cc1OC(C)=O,93,61,23
O=C(Cc1cccs1)NC(CCCN1CCC(Oc2cccc(Cl)c2)CC1)c1ccc(Cl)c(Cl)c1 (configuration not stated),86,70,39
Cc1cc(C(=O)Nc2ccc3c(c2)CCN3C2CCN(Cc3ccc4nsnc4c3)C2)no1 (configuration not stated),90,94,0
CC(=O)/N=C1\N=C(NC(C)=O)NC(C)(C)N1OCCCOc1ccc(Cl)c(Cl)c1,96,94,65
O=C(NCCSCc1c(F)cccc1Cl)c1cnc2c(c1)nc(-c1c[nH]c(-c3ccccc3)n1)n2CCc1c[nH]cn1,93,45,10
CC(C)(C)c1ccc(C(=O)Nc2ccc(NC(=O)c3ccc([N+](=O)[O-])o3)cc2)cc1,81,4,0
Cc1ccc(NC(=O)c2cccc(N3CCN(c4ccncc4)CC3)c2)cc1F.O=C(O)C(F)(F)F,100,72,43
O=C(Nc1ccccc1)Nc1cccc(-c2nn3c(OCC4CCCCN4)cccc3c2-c2ccncc2)c1 (configuration not stated),97,82,9
O=C(CC1SC(N2N=C(c3cccs3)CC2c2ccccc2)=NC1=O)Nc1ccccc1F (configuration not stated),87,76,9
CCN(CC)CCCN(CCCN(CC)CC)c1cc(C)nc(Nc2ccc3cc(Br)ccc3c2)n1.Cl,100,73,12
CCCCCCCN1CC[C@@H](CCCc2ccnc3ccc(OCCCCNC(N)=O)cc23)[C@@H](CC)C1.O=C(O)C(=O)O,93,18,41
CCCCOC(=O)NCCCC[C@H](NC(=O)OC(C)(C)C)C(=O)N[C@H](C(=O)OC(c1ccccc1)c1ccccc1)[C@H]1O[C@@H](n2ccc(=O)[nH]c2=O)[C@@H]2OC(C)(C)O[C@@H]21,87,65,7
O=C(O)C(F)(F)F.c1ccc(CCNCc2ccc(-c3ccc(CNCc4ccc5c(c4)OCO5)cc3)nc2)cc1,94,67,24
CC1(C)CCCN(Cc2c(O)ccc3c(O)c(-c4nc5ccccc5s4)c(=N)oc23)C1,100,100,20
